We go through 37 compounds from PubChem BioAssay (NCI).

The panel holds about 83,000 compounds, 20% with a hit somewhere; the sample as a whole holds those more often.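 Method: cells in 96-well plates; compound added at one concentration; 48 h incubation; percent growth measured; values under 10 scored active.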 A number with no mark means an inactive call. Active and inactive are the calls of the source.

The test relates to HL-60(TB) leukemia. The experiment in a line: NCI-60 one-dose screen, 48 h (100 = growth as untreated, 0 = no growth, -100 = all killed). The note with it: 10 µM unless noted.
As to `CCCCCCCCCCCCCC[n+]1ccccc1`, the growth is -70.3% (active). As for `NC(=O)c1cc(I)ccc1NC(=O)COc1ccc(Cl)cc1Cl`, the growth is 76.9%. Under `COc1ccc(/C=N/NC(N)=S)c(OC)n1` stands 93.4%; under `Cc1cc(N/N=C/c2nc(-c3ccc(Br)cc3)oc2C)c2cc(Br)ccc2n1`, 18.9%. For the compound `C[C@@]1(N2C(=O)OC[C@@H]2c2ccccc2)C(=O)N([C@H](CC(=O)N2CCC(N3CCCCC3)CC2)C(=O)NCc2cccc(C(F)(F)F)c2)[C@@H]1/C=C/c1ccccc1`, the growth is 81%. Under `COc1ccc(C(=O)c2cc3c(N)c(C(=O)Nc4cccc(Br)c4C)sc3nc2C)cc1` stands -58.7% (active); under `O=C1c2cccnc2C(=O)c2c1c(C(=O)OCCN1CCOCC1)c1ccccn21`, -36.4% (active). In the case of `CCCCN1CCCn2c1nc1c2c(=O)n(CCC)c(=O)n1CCC` it was 109%; in that of `CCOC(=O)CCN(C(=O)Nc1ccccc1)C1CCCCC1`, 113%; in that of `O=C(Nc1ccccc1O)c1ccc(CNC(=O)c2sccc2Nc2ccnc(C(F)(F)F)c2)cc1`, 25.2%. For the compound `CCOC(=O)c1cc(C(=O)c2cc(OC)c(OC)c(OC)c2)n2nc(C)ccc12`, the growth is -24.2% (active). In the case of `Cc1ccc2nc3nc4ccc[nH]c4cc3c2c1` it was 124%.

On to `O=c1[nH]c(-c2ccccc2)nc2sc3cc(O)ccc3c12`, for which the growth was -33.5% (active). Under `NC(=O)CC(NC(=O)COc1ccc(Cl)cc1Cl)C(=O)O` (configuration not stated) stands 109%. Under `COc1ccc(/C=C2\CN(C(=O)C(Cl)Cl)C/C(=C\c3ccc(OC)c(OC)c3)C2=O)cc1OC` stands -11.4% (active); under `CCC(CC)NCCCCCNc1cc(OC)cc2cccnc12`, 110%; under `CC1=CC(=O)OC1C/C=C(\C)CCC1[C@@]2(C)CCC[C@@](C)(C(=O)O)C2CC[C@@]1(C)O` (some centres not stated), 95.8%. In the case of `Nc1c(Cl)cccc1[N+](=O)[O-]` it was 112%. As to `COc1cccc(NC(=O)Nc2ccc(Nc3ncnc4[nH]c(C)c(C)c34)cc2)c1`, the growth was 104%. In the case of `O=S(=O)(O)c1ccc(O)c2ccccc12`, the growth is 86%. Under `COc1ccc(/C=C\c2cc(OC)c(OC)c(OC)c2)cc1OC(=O)c1cccc(Cn2cc(CCOC(=O)c3cccc(Cn4nnc5c4C(=O)c4ccccc4C5=O)c3)nn2)c1` stands -21.9% (active); under `Nc1ccc(-c2cccs2)cc1NC(=O)c1ccc(CCCC(=O)Nc2ccc(C3CC3N)cc2)cc1` (configuration not stated), 66%; under `c1ccc2c(-c3nc(-c4c[nH]c5ccncc45)cs3)c[nH]c2c1`, 45.9%. Under `CS(=O)(=O)c1cccnn1` stands 108%; under `CCNC(=O)Oc1ccc(/C(=C(\C)c2ccccc2)c2ccc(OCCN3CCCCC3)cc2)cc1`, 45.5%; under `N#C/C(=C\c1ccc(Br)cc1)n1nnc2c(F)cccc21`, 0.171% (active). In the case of `COC(=O)/C=C/c1cc(OC(C)=O)c2c(c1)C(C(=O)OC)C(c1ccc(OC(C)=O)c(OC(C)=O)c1)O2` (configuration not stated) it was -35% (active); in that of `COc1ccc(C(=O)COc2cccc(/C=C3\COc4ccc5ccccc5c4C3=O)c2)cc1`, 72.1%; in that of `C=C(C)[C@@H]1CC[C@]2(C(=O)OC)CC[C@]3(C)[C@H](CC[C@@H]4[C@@]5(C)CC/C(=N\OCCC(=NCCC#N)NOCCC#N)C(C)(C)[C@@H]5CC[C@]43C)[C@@H]12`, 0.897% [100 µM] (active).

As for `COc1ccccc1-c1ccc2nc(NC(=O)Nc3cc(C(F)(F)F)cc(C(F)(F)F)c3)sc2c1`, the growth was -34.5% (active).

For `COC(=O)/C=C1\S/C(=N\Nc2ccc([N+](=O)[O-])cc2[N+](=O)[O-])N(C2CCCCC2)C1=O`, the growth is 8.63% (active).

Regarding `c1ccc2c(c1)oc1cc3c(cc12)nnc1cccn13`, the growth was 108%. In the case of `O=C(NCCNc1nccc(-n2ccc3cccnc32)n1)c1ccc(C(F)(F)F)cc1` it was 107%; in that of `Cc1nn(-c2cc(NC3CCC(O)CC3)c3c(=O)[nH]c(CCC(F)(F)F)cc3c2)c2c1C(=O)CC(C)(C)C2` (configuration not stated), 28%; in that of `O=C1OCC/C1=C\OCCCO/C=C1\CCOC1=O`, 104%.

`Clc1ccc2nn3c4ccccc4c(OCCN4CCOCC4)nc3c2c1`: the growth is 81.9%. `CCOC(=O)[C@@H](C)C[C@H](Cc1ccccc1)NC(=O)c1csc([C@@H](C[C@H](C(C)C)N(C)C(=O)[C@@H](NC(=O)[C@H]2C[C@H](O[Si](C)(C)C(C)(C)C)CCN2C)C(C)C)OC(C)=O)n1`: the growth is -36.9% [9.25 µM] (active).
